DNA FID counter – displaces DNA intercalator in HCV helicase counter-screen | hit rate 0.17% among 290,000 | inhibition, % at 7.9 µM | AID 1845 | DNA fluorescent intercalator displacement, fluorescence; in the data active means inhibition above about 37%;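 further: higher means more ethidium bromide displaced from hairpin DNA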
IEC-6 tox – kills IEC-6 intestinal cells in KLF5 counter-screen | IEC-6 cytotoxicity, luminescence viability | inhibition, % at 5 µM | hit rate 0.78% among 290,000 | AID 1825
KLF5 inh – suppresses KLF5 promoter-driven expression; DLD-1 KLF5 promoter-luciferase reporter, luminescence; inhibition, % at 5 µM; hit rate 0.23% among 290,000; AID 1700;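 active means inhibition above a per-plate limit of that plate's mean compound inhibition plus 3 SD, cut at about 60% in these data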;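 further: higher means less KLF5 promoter-driven luciferase light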
GPR7 antag – antagonists of human GPR7 (neuropeptides B/W receptor 1); hit rate 1.1% among 290,000; AID 1861; GPR7-expressing cells, fluorescence antagonist assay; inhibition, % at 4.4 µM; in the data active means inhibition above about 16%, passing the limit was not always enough;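 further: cells stimulated with the agonist NPW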
Target sequence (P48145 whole entry, looked up): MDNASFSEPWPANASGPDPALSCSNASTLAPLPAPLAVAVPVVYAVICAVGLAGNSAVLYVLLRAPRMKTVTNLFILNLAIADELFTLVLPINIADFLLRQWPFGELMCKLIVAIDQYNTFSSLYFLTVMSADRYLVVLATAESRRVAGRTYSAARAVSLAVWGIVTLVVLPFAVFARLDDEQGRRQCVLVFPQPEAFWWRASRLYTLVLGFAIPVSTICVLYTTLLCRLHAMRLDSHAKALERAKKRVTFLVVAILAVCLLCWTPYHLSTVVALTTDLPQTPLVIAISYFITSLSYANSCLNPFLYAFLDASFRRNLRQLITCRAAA
BaF3 tox – counter-screen for JAK2V617F inhibitors: parental Ba/F3 viability inhibitors; CellTiter-Glo ATP luminescence; inhibition, % at 5.6 µM; hit rate 1.1% among 220,000;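 active means inhibition above a per-campaign cutoff, the mean inhibition of all tested compounds plus 3 SD, cut at about 27% in these data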
Ba/F3 V617F tox – reduce viability of Ba/F3 cells dependent on JAK2V617F; Ba/F3 EpoR-JAK2V617F viability, ATP luminescence; inhibition, % at 5.6 µM; hit rate 1.1% among 220,000;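 active means inhibition above the campaign mean plus 3 SD over all tested compounds, cut at about 24% in these data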;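 further: cytokine-independent growth of Ba/F3 cells driven by EpoR plus mutant JAK2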
GPR7 antag cf – human GPR7 antagonism, confirmation assay; shares compounds with GPR7 antag; GPR7-expressing cells, calcium fluorescence antagonist mode; inhibition, % at 4.4 µM; hit rate 52% among 2,400; AID 1952; in the data active means inhibition above about 24%;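 further: stimulated with the GPR7 agonist NPW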
MCHR1 antag – counter-screen for GPR7 antagonists: antagonists of human MCHR1; shares compounds with GPR7 antag; MCHR1-expressing cells, fluorescence antagonist assay; inhibition, % at 4.4 µM; hit rate 62% among 2,400; AID 2148
Each line names hits and unclear results; the compound was inactive in the other large screens (follow-up assays come after a bar, where shown). Rows were chosen to be rich in hits. Some 2.6% of all compounds tested hit in one or more screens of this group. Unless noted, no stated cut-off is given here; in the data, active means inhibition above about 22%; inactive means the rest.

O=C(Nc1nc(-c2ccccc2)cs1)c1ccccc1NS(=O)(=O)c1ccc(F)cc1	GPR7 antag 24, BaF3 tox 46 | GPR7 antag cf 42 | MCHR1 antag 60
Cc1ccc(C)c(NC(=S)NCCN(C2CCCCC2)C2CCCC2)c1	GPR7 antag 46 | GPR7 antag cf 44 | MCHR1 antag 36
CC(c1ccccc1)C1CC(=O)N(c2ccc([N+](=O)[O-])cc2)C1=O (configuration not stated)	none (no result: BaF3 tox, Ba/F3 V617F tox)
COc1ccc(C(CCNC(C)c2ccccc2)C(C)C)cc1 (configuration not stated)	GPR7 antag 33 | GPR7 antag cf 36 | MCHR1 antag 31
O=C(Nc1cccnc1)c1cc(-c2cccc(Cl)c2)on1	GPR7 antag 23.2 (no result: BaF3 tox, Ba/F3 V617F tox) | GPR7 antag cf inactive | MCHR1 antag 43.0
COc1cc2ccccc2cc1C(=O)N(CCN(C)C)c1nc2ccc(Br)cc2s1	GPR7 antag 26 (no result: BaF3 tox, Ba/F3 V617F tox) | GPR7 antag cf 29 | MCHR1 antag 36
Cc1cc(NC(=O)CCc2ccc(S(=O)(=O)N3CCOCC3)cc2)n(-c2ccccc2)n1	GPR7 antag 30 | GPR7 antag cf inactive | MCHR1 antag inactive
CC(=O)c1ccc(NC(=O)CNC2CCCCC2)cc1	GPR7 antag 36 (no result: BaF3 tox, Ba/F3 V617F tox) | GPR7 antag cf inactive | MCHR1 antag inactive
Cc1cccc2sc(N(CCCN(C)C)C(=O)CN3C(=O)c4ccccc4C3=O)nc12	none
CCOC(=O)C1=C(C)NC(=O)NC1c1ccoc1 (configuration not stated)	none
CO/N=C(\Cn1ncc(N2CCCC2)c(Br)c1=O)c1ccc(Cl)cc1	none
COc1ccc(OC)c(C(c2nnnn2C2CCCC2)N2CCN(c3ccccc3)CC2)c1 (configuration not stated)	GPR7 antag 31 | GPR7 antag cf 24 | MCHR1 antag 41
O=C1C2C3C=CC(C3)C2C(=O)N1Cc1cccnc1 (configuration not stated)	none
O=C(Nc1nnc(-c2ccc(Cl)cc2)o1)c1cccc(N2C(=O)CCC2=O)c1	none
COc1ccc(CNC(=O)C2CCCN(S(=O)(=O)c3cnc[nH]3)C2)cc1 (configuration not stated)	GPR7 antag 29 | GPR7 antag cf inactive | MCHR1 antag inactive
COC(=O)C1=C(C)N(Cc2ccccc2)C(=NCC(C)C)N[C@H]1c1ccccc1	GPR7 antag 47 (no result: BaF3 tox, Ba/F3 V617F tox) | GPR7 antag cf 50 | MCHR1 antag 40
CC(=O)O[C@@H]1C[C@H]2C(C)(C)C(=O)C=C[C@]2(C)[C@H]2CC[C@@]3(C)[C@H](c4ccoc4)OC(=O)[C@H]4O[C@]43[C@@]21C	GPR7 antag 28.4 | GPR7 antag cf 41.7 | MCHR1 antag inactive
O=C(Nc1cccc(F)c1)Nc1cccc(Cl)c1	GPR7 antag 34 (no result: BaF3 tox, Ba/F3 V617F tox) | GPR7 antag cf 40 | MCHR1 antag 55
Cc1cc(NS(=O)(=O)c2ccc(C(C)C)cc2)no1	none (no result: BaF3 tox, Ba/F3 V617F tox)
Cc1ccc(S(=O)(=O)N(C)Cc2ccc(-c3nnco3)cc2)cc1	GPR7 antag 26.5 | GPR7 antag cf 46.9 | MCHR1 antag 41.8
Cc1cccc2cc(CNCC3CCCO3)c(Cl)nc12 (configuration not stated)	GPR7 antag 22.1 | GPR7 antag cf inactive | MCHR1 antag inactive
O=C(NCc1ccc2c(c1)OCO2)c1cc(COc2c(F)cccc2F)on1	none (no result: BaF3 tox, Ba/F3 V617F tox)
O=C(N/N=C/c1ccccc1)c1cc(-c2ccc3c(c2)OCO3)n[nH]1	GPR7 antag 23 | GPR7 antag cf inactive | MCHR1 antag 36
Cc1ccc(C(NC(=O)C(C)C)c2cc([N+](=O)[O-])c3cccnc3c2O)cc1 (configuration not stated)	none
C=C1CCc2c([nH]c3ccc(OCC(C)C)cc23)C1=O	GPR7 antag 56.5 (no result: BaF3 tox, Ba/F3 V617F tox) | GPR7 antag cf 91.3 | MCHR1 antag 97.5
Cc1ccc(NC(=O)c2ccccc2F)cc1S(=O)(=O)N1CCCCCC1	GPR7 antag 22 | GPR7 antag cf inactive | MCHR1 antag 54
Cc1ccc(CNC(=O)C2CCCN(S(=O)(=O)c3cnc[nH]3)C2)cc1 (configuration not stated)	none
CCOC(=O)C1CCCN(C(=O)C(C)Oc2ccc(Cl)cc2Cl)C1 (configuration not stated)	none
Cc1ccc(N(C(=O)c2csnn2)C(C(=O)NC2CCCC2)c2ccncc2)c(C)c1 (configuration not stated)	GPR7 antag 40.6 (no result: BaF3 tox, Ba/F3 V617F tox) | GPR7 antag cf inactive | MCHR1 antag inactive
C#CCOCCOCCOCCNc1nc(N2CCN(C(=O)[C@H](Cc3cc4ccccc4[nH]3)n3cc([C@@H](N)CC(C)C)nn3)CC2)nc(N2CCN(C(=O)[C@H](Cc3cc4ccccc4[nH]3)n3cc([C@@H](N)CC(C)C)nn3)CC2)n1	DNA FID counter 63.9, GPR7 antag 79.1 | GPR7 antag cf 54.4 | MCHR1 antag 33.0
O=[N+]([O-])c1ccc(N=NN(CCO)CCO)cc1	none
N=c1c(C(=O)NCCc2ccccc2)cc2c(=O)n3ccccc3nc2n1CC1CCCO1 (configuration not stated)	GPR7 antag 48 (no result: BaF3 tox, Ba/F3 V617F tox) | GPR7 antag cf 34 | MCHR1 antag inactive
CCc1cccc(CC)c1NC(=O)COC(=O)C1(c2ccc(Cl)cc2)CCCC1	GPR7 antag 42 | GPR7 antag cf 36 | MCHR1 antag 51
COc1ccc(C(NC(C)=O)c2cc(Cl)c3cccnc3c2O)cc1OC (configuration not stated)	none
CC(C)C[C@H]1CN=C(Nc2ccccc2)N1CCCCc1ccccc1	GPR7 antag 39 (no result: BaF3 tox, Ba/F3 V617F tox) | GPR7 antag cf 39 | MCHR1 antag 27
CCOc1ccc2nc(N/C(N)=N/C(=S)Nc3cccc(C)c3)nc(C)c2c1	none
CCn1c(=O)c(=O)[nH]c2cc(C(=O)NC3CCCc4ccccc43)ccc21 (configuration not stated)	GPR7 antag 23 | GPR7 antag cf inactive | MCHR1 antag inactive
Cc1cccc2cc(CN(CCCN(C)C)C(=S)NCCc3ccccc3)c(=O)[nH]c12	GPR7 antag 31 | GPR7 antag cf 49 | MCHR1 antag 30
CCCc1nnc(SCC(=O)N(CC)CC)n1CC1CCCO1 (configuration not stated)	none
Clc1ccc2c(c1)C(N1CCNCC1)Cc1ccccc1S2 (configuration not stated)	GPR7 antag 28 | GPR7 antag cf 53 | MCHR1 antag 65
O=C(c1cccnc1)C1Cc2ccccc2C1=O (configuration not stated)	none
CCC(=O)n1nc(-c2ccc(Cl)cc2)nc1N	none
COc1ccc(Nc2c3c(nc4ccccc24)CCC3)cc1	none (no result: BaF3 tox, Ba/F3 V617F tox)
COc1ccc(Br)cc1C1NC(=O)NC(C)=C1C(=O)N(C)C (configuration not stated)	GPR7 antag 23 | GPR7 antag cf inactive | MCHR1 antag inactive
CSc1nc(N)nc(SCC(=O)Nc2cccc(F)c2)c1C#N	GPR7 antag 26 | GPR7 antag cf inactive | MCHR1 antag 64
NS(=O)(=O)c1ccc(CCNCc2cc(Br)ccc2OCc2ccccc2F)cc1	GPR7 antag 38.4 | GPR7 antag cf 53.4 | MCHR1 antag 75.6
Cc1nc2ccccc2c(=O)n1/N=C/c1ccc(C(C)C)cc1	none (no result: BaF3 tox, Ba/F3 V617F tox)
COc1ccc(-n2c(=S)[nH]c3[nH]ncc3c2=O)cc1	GPR7 antag 23 | GPR7 antag cf inactive | MCHR1 antag inactive
O=C(Nc1cccnc1)c1cc(-c2ccc(Cl)c(Cl)c2)on1	none (no result: BaF3 tox, Ba/F3 V617F tox)
